# This is a sample that favours compounds with a hit; in the whole collection about 4.7% have one here.
# MLLE-PAM2 inh = inhibitors of PABP1 MLLE–PAM2 peptide binding, primary screen, biochemical, fluorescence polarization, FITC-PAM2, GST-MLLE; actives 0.36% (n = 360,000); inhibition, % at 20 µM; AID 588489, 2011; in the data active means inhibition above about 35%, passing the limit was not always enough;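 further: plate controls were DMSO wells with GST-MLLE for no effect and wells lacking GST-MLLE protein for full effect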
# Efflux pump inh = inhibitors of Candida efflux pumps in yeast, primary screen, S. cerevisiae, Nile Red, multiplex. actives 0.44% (n = 330,000). S. cerevisiae Candida pump triplex. inhibition, % at 10 µM;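 active means plate passing quality check with inhibition over a set limit, or well fluorescence over plate mean plus 4 SD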;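 further: Nile Red retained in pooled yeast measured as flow cytometry median fluorescence; 0% = buffer negative control and 100% = Enniatin B positive control; higher means more Nile Red kept so more efflux inhibition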
# SUMO HTRF inh = inhibitors of in vitro SUMOylation cascade, primary screen, biochemical, HTRF, uHTS; actives 0.36% (n = 290,000); HTRF SUMOylation assay, SAE1/SAE2 + UBC9; inhibition, % at 35 µM; AID 2006, 2009; in the data active means inhibition above about 50%, passing the limit was not always enough; inconclusive means no clear call, values can overlap the other calls
# Target sequence (P63279 whole entry, looked up): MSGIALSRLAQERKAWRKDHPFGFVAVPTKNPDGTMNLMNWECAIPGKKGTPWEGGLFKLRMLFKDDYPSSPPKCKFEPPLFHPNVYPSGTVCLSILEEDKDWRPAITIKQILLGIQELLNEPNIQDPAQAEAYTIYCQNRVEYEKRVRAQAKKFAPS
# PABP FP inh = PABP poly(A) RNA binding inhibitors, primary screen, biochemical, fluorescence polarization, uHTS; inhibition, % at 35 µM; Polyadenylate-binding protein 1 (Homo sapiens), P11940; actives 1% (n = 290,000);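 further: calls also rest on retests at 20 µM and on dose response follow-up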
# eIF4H inh = human eIF4H binding inhibitors, primary screen, translation initiation inhibitor project, biochemical, uHTS, fluorescence polarization | Eukaryotic translation initiation factor 4H (Homo sapiens), Q15056 | eIF4H fluorescence polarization binding assay | inhibition, % at 35 µM | actives 0.94% (n = 290,000);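 further: calls also rest on retests at 20 µM and on dose response follow-up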
# ALR H2O2 inh = inhibitors of human ALR sulfhydryl oxidase, primary screen, biochemical, H2O2 detection, HRP-luminol luminescence, single point | purified ALR, DTT oxidation | AID 485317, 2010 | FAD-linked sulfhydryl oxidase ALR (Homo sapiens), P55789 | actives 3.8% (n = 290,000) | inhibition, % (concentration not given with the values);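 active means mean replicate inhibition above about 79%, with every replicate also reaching it, limit read from the data; inconclusive means only one of the two criteria met; inactive means mean below limit and not every replicate reaching it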
# Target sequence (P55789 whole entry, looked up): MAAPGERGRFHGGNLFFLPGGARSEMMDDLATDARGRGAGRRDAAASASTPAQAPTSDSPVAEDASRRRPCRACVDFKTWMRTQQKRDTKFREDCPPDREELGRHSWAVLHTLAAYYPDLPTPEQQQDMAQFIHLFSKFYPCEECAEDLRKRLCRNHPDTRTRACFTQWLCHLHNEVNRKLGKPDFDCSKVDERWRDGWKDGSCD
# Starred values were filed as active, the others as inactive; ? = inconclusive; / = no result given; + = active, no number. Unless noted, how the calls were made is not given here.
SMILES,MLLE-PAM2 inh,Efflux pump inh,SUMO HTRF inh,PABP FP inh,eIF4H inh,ALR H2O2 inh
COCC(O)Cn1ccnc1[N+](=O)[O-] (stereo not given),6.3,/,/,/,/,/
CCCC(=O)N(CCN1CCOCC1)c1nc2c(F)cc(F)cc2s1,-1.5,0.0,-21.2,6.2,-13.2,-5.1
O=C(O)CCC(=O)c1ccc2c(c1)OCCO2,8.9,0.1,0.6,-1.2,-11.4,38.8
Cc1cc(=O)[nH]c(SCC(=O)Nc2ccc(C(=O)O)cc2)n1,46.9*,-0.7,15.4,7.1,-0.2,98.8*
COc1ccc(-n2nnnc2SCC(=O)Nc2ccccc2F)cc1,-1.5,-0.1,1.3,-3.3,7.1,-8.2
CC(C)(C)NC(=O)C(c1cccs1)N(CC1CCCO1)C(=O)c1ccc(-c2ccccc2)[nH]1 (stereo not given),1.1,0.2,-0.7,50.5,+,-5.1
CC1=C(C#N)C(=O)N(C2CCS(=O)(=O)C2)C(=O)/C1=C\c1ccco1 (stereo not given),/,-0.3,90.3*,87.8*,102.2*,15.3
Cc1ccc(S(=O)(=O)Nc2ccc3cn[nH]c3c2)cc1,-3.5,-0.1,/,/,/,2.4
N#CNC(=Nc1cccc(F)c1)SCc1ccccc1,1.2,-0.1,7.9,-10.0,1.2,-3.7
O=C(CSc1ncn(-c2ccccc2)n1)c1cccs1,37.9*,0.0,19.5,-6.3,-5.8,34.7
COc1ccccc1C(=O)NC(=S)N1CCc2ccccc21,-12.3,0.1,19.6,-1.3,-10.8,4.1
COc1cc(/C=C2\SC(=Nc3ccc(Cl)c(C(=O)O)c3)NC2=O)c(Br)c(Br)c1O,-126.5,0.2,30.2,?,?,98.1*
N#Cc1c2n(c3c(=S)nc[nH]c13)CCCCC2,13.5,0.2,19.0,7.6,-1.4,92.7*
CCCCN(C)C(=O)CS(=O)(=O)Cc1nc(-c2cccc(OC)c2)oc1C,4.7,0.0,4.1,-16.7,-14.1,98.8*
Cc1cccc(N2C(=O)C(O)=C(C(=O)c3cccs3)C2c2ccccc2)n1 (stereo not given),-5.9,-0.2,6.3,0.5,-7.4,-16.6
O=C(CCn1c(=O)oc2ccccc21)N1CCN(c2ccc(F)cc2)CC1,1.2,0.1,-6.2,-0.5,7.6,97.4*
Fc1cccc(-n2c(-c3ccco3)nc3nc4ccccc4nc32)c1,-45.4,0.1,22.6,27.1*,57.4,2.5
O=C(Nc1ccccc1)OCC1COC(c2ccccc2)(c2ccccc2)O1 (stereo not given),0.9,/,/,/,/,/
Fc1ccc(Br)cc1C1C=C(c2ccc(Br)cc2)Nc2ncnn21 (stereo not given),89.7,0.2,22.7,5.1,11.8,90.5*
CCOC(=O)c1sc(N(Cc2ccccc2)C(=O)CCl)nc1C,23.1,-0.1,-9.2,3.6,-1.3,/
COc1ccc(-n2cccc2/C=C2/NC(=O)N(c3cccc(Cl)c3)C2=O)cc1,-145.2,0.0,18.2,14.5,-0.8,-2.4
CCC1C(=O)N=C(SCC(=O)Nc2ccccc2)NC1=O (stereo not given),24.8,0.1,-1.9,-8.1,-7.7,99.3*
Cc1nc(NS(=O)(=O)c2ccccc2)sc1NC(=O)Nc1ccccc1,14.1,-0.1,2.9,6.0,2.0,98.6*
C[n+]1ccccc1/C=C/c1ccc(C#N)cc1,-93.4,0.0,2.9,92.6*,40.7,-15.7
CCOP(=O)(OCC)C(Cc1ccc(OC)c(OC)c1)N=C(c1ccccc1)c1ccccc1 (stereo not given),7.0,/,/,/,/,/
SMILES,MLLE-PAM2 inh,Efflux pump inh,SUMO HTRF inh,PABP FP inh,eIF4H inh,ALR H2O2 inh
CCOC(=O)N1CCC(N2C(=O)c3ccc(C(=O)O)cc3C2=O)CC1,9.6,-0.1,7.9,1.6,1.1,2.8
O=C(c1ccc(Cl)s1)N1CCN(c2ncccn2)CC1,-12.8,-0.1,0.3,-4.2,-11.0,-0.6
CCCN(C(=O)CSCc1ccc(C)cc1)c1c(N)n(Cc2ccccc2)c(=O)[nH]c1=O,-27.1,/,/,/,/,/
Cc1nc(-n2[nH]c3c(c2=O)CCCC3)[nH]c(=O)c1Cc1ccccc1,-96.5,-0.1,31.1,104.4*,?,5.7
CSc1ccc(C2NC(=O)c3ccccc3N2)cc1 (stereo not given),2.5,-0.1,/,/,/,0.2
CSCCC(C)N1CCC(Oc2ccc(C(=O)NCc3ccccn3)cc2)CC1 (stereo not given),7.2,/,/,/,/,/
